Experimental data taken from the supplement of paper PMC7184167.
Where a name gives a salt, the structure may show the parent alone.

test system: replication-induced senescent mouse newborn dermal fibroblasts (NBF); experiment: relative cell viability of senescent cells (fraction); higher = less killing of senescent cells; conditions: 1 µM; 3 days
Experimental: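 Replication-induced senescent newborn mouse skin fibroblasts (NBFs) in 24-well plates were treated with a Selleck FDA-approved drug library at 1 µM for 3 days.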

| Structure (SMILES) | relative cell viability |
| --- | --- |
| CCCOc1ccc(C(=O)OCCN(CC)CC)cc1N [Proparacaine HCl] | 0.992 |
| NS(=O)(=O)c1cc2c(cc1Cl)NC(C(Cl)Cl)NS2(=O)=O (stereo not drawn) [Trichlormethiazide] | 0.981 |
| CCCCCCCCCCC[C@@H](C[C@@H]1OC(=O)[C@H]1CCCCCC)OC(=O)[C@H](CC(C)C)NC=O [Orlistat] | 0.998 |
| COc1cccc2c1C(=O)c1c(O)c3c(c(O)c1C2=O)CC(O)(C(=O)CO)CC3OC1CC(N)C(O)C(C)O1 (stereo not drawn) [Doxorubicin (Adriamycin) HCl] | 0.957 |
| CC1(C)O[C@@H]2C[C@H]3[C@@H]4CCC5=CC(=O)C=C[C@]5(C)[C@H]4[C@@H](O)C[C@]3(C)[C@]2(C(=O)CO)O1 [Desonide] | 1.14 |
| COc1cc([C@@H]2c3cc4c(cc3[C@@H](O[C@@H]3O[C@@H]5CO[C@@H](c6cccs6)O[C@H]5[C@H](O)[C@H]3O)[C@H]3COC(=O)[C@H]23)OCO4)cc(OC)c1O [Teniposide] | 1.08 |
| COc1cc2nccc(Oc3ccc(NC(=O)C4(C(=O)Nc5ccc(F)cc5)CC4)cc3)c2cc1OC | 0.453 |
| OC(CNCC(O)C1CCc2cc(F)ccc2O1)C1CCc2cc(F)ccc2O1 (stereo not drawn) [Nebivolol] | 0.256 |
| CC1(C)O[C@@H]2C[C@H]3[C@@H]4CCC5=CC(=O)C=C[C@]5(C)[C@@]4(F)[C@@H](O)C[C@]3(C)[C@]2(C(=O)CO)O1 [Triamcinolone Acetonide] | 1.02 |
| Nc1ccc(S(N)(=O)=O)cc1 [Sulfanilamide] | 0.91 |
| C[C@]12CC[C@@H]3c4ccc(O)cc4CC[C@H]3[C@@H]1CCC2=O [Estrone] | 1 |
| Cc1ccc(NC(=O)c2ccc(CN3CCN(C)CC3)cc2)cc1Nc1nc(-c2cccnc2)cs1 [Masitinib (AB1010)] | 0.602 |
| C[C@@H](O[C@H]1OCCN(Cc2n[nH]c(=O)[nH]2)[C@H]1c1ccc(F)cc1)c1cc(C(F)(F)F)cc(C(F)(F)F)c1 [Aprepitant] | 1.08 |
| C[C@H]1C[C@H]2[C@@H]3CCC4=CC(=O)C=C[C@]4(C)[C@@]3(F)[C@@H](O)C[C@]2(C)[C@@]1(O)C(=O)CO [Betamethasone] | 0.229 |
| O=S(=O)(c1cccc2cnccc12)N1CCCNCC1 [Fasudil (HA-1077) HCl] | 1.14 |
| Cc1nc2n(c(=O)c1CCN1CCC(c3noc4cc(F)ccc34)CC1)CCCC2 [Risperidone] | 0.76 |
| O=c1[nH]c(=O)n([C@H]2C[C@H](O)[C@@H](CO)O2)cc1C(F)(F)F [Trifluridine] | 0.971 |
| Nc1ccc(S(=O)(=O)Nc2ncccn2)cc1 [Sulfadiazine] | 1.11 |
| Clc1ccccc1C(c1ccccc1)(c1ccccc1)n1ccnc1 [Clotrimazole] | 1.01 |
| COc1cc(Nc2ncc3c(n2)-c2ccc(Cl)cc2C(c2c(F)cccc2OC)=NC3)ccc1C(=O)O [Alisertib (MLN8237)] | 0.0819 |
| CCN(CCO)CCCOc1ccc2c(Nc3cc(CC(=O)Nc4cccc(F)c4)[nH]n3)ncnc2c1 [Barasertib (AZD1152-HQPA)] | 1 |
| CC(=O)O[C@@]12CO[C@@H]1C[C@H](O)[C@@]1(C)C(=O)[C@H](O)C3=C(C)[C@@H](OC(=O)[C@H](O)[C@@H](NC(=O)OC(C)(C)C)c4ccccc4)C[C@@](O)([C@@H](OC(=O)c4ccccc4)[C@H]21)C3(C)C [Docetaxel] | 0.565 |
| C[C@]12CCC(=O)C=C1CC[C@@H]1[C@@H]2[C@@H](O)C[C@@]2(C)[C@H]1CC[C@]2(O)C(=O)CO [Hydrocortisone] | 0.786 |
| C#Cc1cccc(Nc2ncnc3cc(OC)c(OCCCCCCC(=O)NO)cc23)c1 | 1.02 |
| c1ccc2c(CC3=NCCN3)cccc2c1 [Naphazoline HCl] | 0.868 |
| Cc1ccc(F)c(NC(=O)Nc2ccc(-c3cccc4[nH]nc(N)c34)cc2)c1 [Linifanib (ABT-869)] | 0.927 |
| CN1CCN(c2ccc3nc(-c4c(N)c5c(F)cccc5[nH]c4=O)[nH]c3c2)CC1 [Dovitinib (TKI-258, CHIR-258)] | 0.589 |
| NC(=O)NO [Hydroxyurea] | 0.967 |
